# Test results from the supplement of paper PMC8728848.
# Many of the other results were omitted from the sample, so the strongest signals are more common in it than they were.
# B1: Crocus Lectin (Crocus vernus), Q9FVA1 (protein)
# chain: MAKSLVLSSLLLALLLAAPLASLADNNVLLTGDVLHTDNQLSFESAAFVMQGDCNLVLYNEAGGFQSNTHGRGVGCTLRLNNFGQLEIHSANSNTPVWVSLRNGIPVRGDYAAVLGPDQHVTIYGPAIWSTPAPNRHERGATVSNIPRVRNVLFSSQVMSDNAQLATRDYSLVMRDDCNLALTKGSKTNIVWESGTSGRGQHCFMRLGHTGLIEISDDRLNTVWRSNTVGQEGDYVLILQINGQAVVYGPAVWSTASPARGGASAAL
# B2: FBG1 (Homo sapiens), Q9UK22 (protein)
# chain: MDGDGDPESVGQPEEASPEEQPEEASAEEERPEDQQEEEAAAAAAYLDELPEPLLLRVLAALPAAELVQACRLVCLRWKELVDGAPLWLLKCQQEGLVPEGGVEEERDHWQQFYFLSKRRRNLLRNPCGEEDLEGWCDVEHGGDGWRVEELPGDSGVEFTHDESVKKYFASSFEWCRKAQVIDLQAEGYWEELLDTTQPAIVVKDWYSGRSDAGCLYELTVKLLSEHENVLAEFSSGQVAVPQDSDGGGWMEISHTFTDYGPGVRFVRFEHGGQDSVYWKGWFGARVTNSSVWVEP
# Assays:
# Assay in all cases: glycan array binding signal (z-score within array); higher = stronger binding
# Conditions in all cases: glycan notation: IUPAC condensed, linker removed
# [1] = target: Fuc(a1-2)Gal(b1-3)GalNAc(b1-3)Gal(a1-4)Gal(b1-4)Glc
# In short: (§1)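 Columns mapping to the same glycan were averaged after glycan names were converted to IUPAC-condensed notation. The data come from 3228 arrays in the Consortium for Functional Glycomics database, limited to those with an available protein sequence. Binding is reported as a within-array Z-score averaged across arrays of one protein sequence and across linkers.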
# [2] = target: Fuc(a1-2)Gal(b1-4)GlcNAc(b1-3)Gal(b1-4)GlcNAc(b1-3)Gal(b1-4)GlcNAc
# In short: as §1
# [3] = target: Fuc(a1-2)[GalNAc(a1-3)]Gal(b1-4)[Fuc(a1-3)]GlcNAc
# In short: as §1
# [4] = target: Fuc(a1-3)[Gal3S(b1-4)]GlcNAc
# In short: as §1
# Fuc(b1-3)GlcNAc = target: Fuc(b1-3)GlcNAc
# In short: as §1
# Gal(a1-3)Gal = target: Gal(a1-3)Gal
# In short: as §1
# Gal(b1-3)Gal = target: Gal(b1-3)Gal
# In short: as §1
# [5] = target: Gal(b1-4)GalNAc(a1-3)[Fuc(a1-2)]Gal(b1-4)GlcNAc
# In short: as §1
# Gal(b1-4)Glc = target: Gal(b1-4)Glc
# In short: as §1
# Gal(b1-4)Glc6S = target: Gal(b1-4)Glc6S
# In short: as §1
# GlcA(b1-3)Gal = target: GlcA(b1-3)Gal
# In short: as §1
# [6] = target: GlcNAc(a1-6)Gal(b1-4)GlcNAc
# In short: as §1
# [7] = target: GlcNAc(b1-4)GlcNAc(b1-4)GlcNAc
# In short: as §1
# [8] = target: GlcNAc(b1-4)[GlcNAc(b1-6)]GalNAc
# In short: as §1
# GlcNAc(b1-6)GalNAc = target: GlcNAc(b1-6)GalNAc
# In short: as §1
# [9] = target: Man(a1-2)Man(a1-3)[Man(a1-3)[Man(a1-6)]Man(a1-6)]Man(b1-4)GlcNAc(b1-4)GlcNAc
# In short: as §1
# Man(a1-3)[Man(a1-6)]Man = target: Man(a1-3)[Man(a1-6)]Man
# In short: as §1
# [10] = target: Man(a1-3)[Man(a1-6)]Man(a1-6)[Man(a1-3)]Man(b1-4)GlcNAc(b1-4)GlcNAc
# In short: as §1
# [11] = target: Man(a1-3)[Man(a1-6)]Man(b1-4)GlcNAc(b1-4)GlcNAc
# In short: as §1
# [12] = target: Neu5Ac(a2-3)Gal(b1-3)[Neu5Ac(a2-3)Gal(b1-4)]GlcNAc
# In short: as §1
# [13] = target: Neu5Ac(a2-3)Gal(b1-4)[Fuc(a1-3)]GlcNAc6S
# In short: as §1
# [14] = target: Gal(b1-4)GlcNAc(b1-3)GalNAc
# In short: as §1
# [15] = target: Man(a1-2)Man(a1-3)[Man(a1-2)Man(a1-6)]Man(a1-6)[Man(a1-3)[Man(a1-6)]Man(a1-6)]Man(b1-4)GlcNAc(b1-4)GlcNAc
# In short: as §1
# [16] = target: Man(a1-2)Man(a1-6)[Man(a1-3)]Man(a1-6)[Man(a1-2)Man(a1-2)Man(a1-3)]Man(b1-4)GlcNAc(b1-4)GlcNAc
# In short: as §1
# [17] = target: Neu5Ac(a2-3)[GalNAc(b1-4)]Gal(b1-4)GlcNAc
# In short: as §1
# [18] = target: Neu5Gc(a2-3)Gal(b1-3)GlcNAc
# In short: as §1
Binder,glycan array binding signal (z-score) [1],glycan array binding signal (z-score) [2],glycan array binding signal (z-score) [3],glycan array binding signal (z-score) [4],glycan array binding signal (z-score) (Fuc(b1-3)GlcNAc),glycan array binding signal (z-score) (Gal(a1-3)Gal),glycan array binding signal (z-score) (Gal(b1-3)Gal),glycan array binding signal (z-score) [5],glycan array binding signal (z-score) (Gal(b1-4)Glc),glycan array binding signal (z-score) (Gal(b1-4)Glc6S),glycan array binding signal (z-score) (GlcA(b1-3)Gal),glycan array binding signal (z-score) [6],glycan array binding signal (z-score) [7],glycan array binding signal (z-score) [8],glycan array binding signal (z-score) (GlcNAc(b1-6)GalNAc),glycan array binding signal (z-score) [9],glycan array binding signal (z-score) (Man(a1-3)[Man(a1-6)]Man),glycan array binding signal (z-score) [10],glycan array binding signal (z-score) [11],glycan array binding signal (z-score) [12],glycan array binding signal (z-score) [13],glycan array binding signal (z-score) [14],glycan array binding signal (z-score) [15],glycan array binding signal (z-score) [16],glycan array binding signal (z-score) [17],glycan array binding signal (z-score) [18]
B1,-0.162,-0.146,-0.159,-0.187,-0.163,-0.177,-0.192,-0.195,-0.152,-0.165,-0.179,-0.196,-0.156,-0.187,-0.175,3.76,7.87,7.04,6.62,-0.169,-0.195,,,,,
B2,0.049,,,,,-0.252,,,,,,,,,,,,,,,,5.13,4.33,4.93,-0.217,-0.177
